Compound activity as filed in PubChem.
hgDAF12 agonist: agonists of H. glycines DAF-12 nuclear receptor | HEK293 GAL4-hgDAF12 UAS-luciferase reporter, agonist luminescence; normalized to butyrate control | activation, % at 6.8 µM | actives 1.8% (n = 370,000) | AID 687014;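 active = activation above a cutoff set at the mean of all screened compounds plus 3 SD, cut at about 10% in these data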
DAX1 inh-1: blocks DAX1 repression of SF-1 activated StAR promoter | HEK293T StAR-luciferase reporter, SF-1/DAX-1 repression relief | actives 1.1% (n = 370,000) | AID 652010 | inhibition, % at 6.8 µM;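 active = inhibition above the mean over all tested compounds plus 3 SD, cut at about 3.6% in these data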;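 also: higher inhibition means more luminescence from relief of DAX-1 repression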
ssDAF12 agonist: S. stercoralis DAF-12 activation, primary screen; activation, % at 6.8 µM; actives 1% (n = 370,000); HEK293 ssDAF-12/GRIP1 lit1-tk-luc reporter, luminescence; % of 3 µM dafachronic acid response;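 active = activation above the mean over all tested compounds plus 3 SD, cut at about 0.9% in these data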
hcDAF12 agonist: activators of H. contortus DAF-12 nuclear receptor | HEK293 hcDAF-12 lit1-tk-luc reporter, luminescence; 0% DMSO, 100% Δ7-dafachronic acid | activation, % at 6.8 µM | actives 1.4% (n = 370,000) | AID 652067;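 active = activation above the mean of all tested compounds plus 3 SD, cut at about 5.5% in these data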
DAX1 inh-2: NR0B1 (DAX1) inhibition; actives 0.99% (n = 340,000); inhibition, % at 6.75 µM; P51843; HEK293 Gal4-DAX1 luciferase reporter, luminescence;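 active = inhibition above the mean over all tested compounds plus 3 SD, cut at about 4.2% in these data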;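 also: inhibition shows as a rise in luminescence from relieved DAX1 repression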
Target sequence (P51843 207-470 limits assumed): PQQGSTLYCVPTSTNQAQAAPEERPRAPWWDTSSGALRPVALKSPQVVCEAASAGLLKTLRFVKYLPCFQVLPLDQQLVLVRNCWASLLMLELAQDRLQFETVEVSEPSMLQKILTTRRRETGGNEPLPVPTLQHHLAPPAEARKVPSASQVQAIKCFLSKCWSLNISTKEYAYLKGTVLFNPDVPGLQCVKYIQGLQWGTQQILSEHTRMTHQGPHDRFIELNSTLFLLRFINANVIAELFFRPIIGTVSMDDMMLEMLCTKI
AHR activator: activators of human aryl hydrocarbon receptor; P35869; AHR-responsive luciferase reporter cells, luminescence; activation, % at 5 µM; actives 2.5% (n = 320,000); in the data active = activation above about 47%
hgDAF12 conf: hgDAF-12 agonism, confirmation assay | HEK293 GAL4-hgDAF12 luciferase reporter, agonist mode; percent of butyrate response | actives 80% (n = 3,300) | activation, % at 6.8 µM | AID 743050 | shares compounds with hgDAF12 agonist;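 active = mean activation over triplicate wells above the hit cutoff derived from the earlier primary screen, cut at about 11% in these data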
LXRb DAF12 ctr: counter-screen for DAF-12 agonists: agonists of human LXR-beta | shares compounds with hgDAF12 agonist | HEK293 Gal4-LXR luciferase reporter, 24 h | activation, % at 6.8 µM | 3,300 tested, under 10 active | AID 743051;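 active = mean activation of the triplicate above a set limit carried over from the primary screen, none filed active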
A number is an active result. Rows were chosen to be rich in hits. Some 5.7% of all compounds tested hit in one or more screens of this group.

Screening COc1cccc(N2CCN(C(=O)c3ccc(-c4ccccc4)cc3)CC2)c1 returned hgDAF12 agonist inactive, DAX1 inh-1 inactive, ssDAF12 agonist inactive, hcDAF12 agonist inactive, DAX1 inh-2 inactive and AHR activator inactive.
Screening CCC1(c2ccc(F)cc2)NC(=O)N(CC(=O)Nc2ccc3c(c2)OCCO3)C1=O (stereo not drawn) returned hgDAF12 agonist inactive, DAX1 inh-1 inactive, ssDAF12 agonist inactive, hcDAF12 agonist inactive, DAX1 inh-2 inactive and AHR activator inactive.
`Cc1cccc(C)c1Nc1nnc(SCC(=O)NCc2cccs2)s1` gave hgDAF12 agonist inactive, DAX1 inh-1 inactive, ssDAF12 agonist inactive, hcDAF12 agonist inactive, DAX1 inh-2 inactive and AHR activator inactive.
`CCCCNC(=O)c1cc(-c2ccc(F)cc2)on1` gave hgDAF12 agonist 34, DAX1 inh-1 inactive, ssDAF12 agonist inactive, hcDAF12 agonist inactive, DAX1 inh-2 inactive, AHR activator inactive, hgDAF12 conf 42 and LXRb DAF12 ctr inactive.
N/C(=N\OC(=O)/C=C/c1ccccc1)c1ccccc1 was read as hgDAF12 agonist 17, DAX1 inh-1 4.3, ssDAF12 agonist inactive, hcDAF12 agonist inactive, DAX1 inh-2 inactive, AHR activator inactive, hgDAF12 conf 15 and LXRb DAF12 ctr inactive.
Screening CCOc1ccccc1/C=N/n1c(COc2ccccc2)n[nH]c1=S returned hgDAF12 agonist inactive, DAX1 inh-1 inactive, ssDAF12 agonist inactive, hcDAF12 agonist inactive, DAX1 inh-2 inactive and AHR activator inactive.
CC/C(=N\Nc1nncc2ccccc12)c1ccc(F)cc1 was read as hgDAF12 agonist 16, DAX1 inh-1 inactive, ssDAF12 agonist inactive, hcDAF12 agonist inactive, DAX1 inh-2 inactive, AHR activator inactive, hgDAF12 conf 16 and LXRb DAF12 ctr inactive.
COc1ccc(/C=C/C(=O)c2ccc3c(c2)OCO3)c(OC)c1 was read as hgDAF12 agonist 24, DAX1 inh-1 inactive, ssDAF12 agonist inactive, hcDAF12 agonist inactive, DAX1 inh-2 inactive, AHR activator inactive, hgDAF12 conf 17 and LXRb DAF12 ctr inactive.
For COc1ccc(NC(=O)c2onc(C)c2Cl)cc1OC the results were hgDAF12 agonist inactive, DAX1 inh-1 inactive, ssDAF12 agonist inactive, hcDAF12 agonist inactive, DAX1 inh-2 inactive and AHR activator inactive.
CSCc1ccc(C(=O)Nc2cccc(C)c2C)cc1 was read as hgDAF12 agonist 14, DAX1 inh-1 inactive, ssDAF12 agonist 1.7, hcDAF12 agonist inactive, DAX1 inh-2 inactive, AHR activator inactive, hgDAF12 conf 11 and LXRb DAF12 ctr inactive.
For CCc1ccccc1NC(=O)CNCC(=O)Nc1ccccc1CC the results were hgDAF12 agonist inactive, DAX1 inh-1 inactive, ssDAF12 agonist inactive, hcDAF12 agonist inactive, DAX1 inh-2 inactive and AHR activator inactive.
CCCCOc1ccc(C(=O)NCC(=O)N2CCN(C(=O)c3ccco3)CC2)cc1 was read as hgDAF12 agonist inactive, DAX1 inh-1 inactive, ssDAF12 agonist inactive, hcDAF12 agonist inactive, DAX1 inh-2 inactive and AHR activator inactive.
`COc1ccc(CN2C(=O)[C@@](O)(c3cccn3C)c3cc(F)ccc32)cc1` gave hgDAF12 agonist inactive, DAX1 inh-1 inactive, ssDAF12 agonist inactive and hcDAF12 agonist inactive.
For N/C(=N\OC(=O)c1ccc(Br)o1)c1cccnc1 the results were hgDAF12 agonist 14, DAX1 inh-1 inactive, ssDAF12 agonist inactive, hcDAF12 agonist inactive, DAX1 inh-2 inactive, AHR activator 53, hgDAF12 conf inactive and LXRb DAF12 ctr inactive.
For CCCCS(=O)(=O)N1CCCc2nc(CC)c(CC)cc21 the results were hgDAF12 agonist inactive, DAX1 inh-1 inactive, ssDAF12 agonist inactive and hcDAF12 agonist inactive.
Screening CCc1nc2c(OCc3ccc(C(=O)N(C)C)cc3)cccn2c1N(C)C(=O)Nc1ccccc1OC returned hgDAF12 agonist inactive, DAX1 inh-1 inactive, ssDAF12 agonist inactive and hcDAF12 agonist inactive.
For CCOC(=O)Cn1c2ccccc2c2nc3ccccc3nc21 the results were hgDAF12 agonist inactive, DAX1 inh-1 inactive, ssDAF12 agonist inactive, hcDAF12 agonist inactive, DAX1 inh-2 inactive and AHR activator inactive.
`CC1CCCCC1NC(=O)CSc1nnc(C(F)(F)F)n1C` (stereo not drawn) gave hgDAF12 agonist inactive, DAX1 inh-1 inactive, ssDAF12 agonist inactive, hcDAF12 agonist inactive and DAX1 inh-2 inactive.
`CCOC(=O)Cc1csc(NC(=O)c2ccc(Br)s2)n1` gave AHR activator inactive.
COc1ccc(-c2nc3c4ccccc4ccn3c2CC2CCCCC2)cc1OC was read as hgDAF12 agonist inactive, DAX1 inh-1 inactive, ssDAF12 agonist inactive and hcDAF12 agonist inactive.
`COn1c(-c2ccc(Cl)cc2)nc2ncccc21` gave hgDAF12 agonist 13, DAX1 inh-1 inactive, ssDAF12 agonist inactive, hcDAF12 agonist inactive, DAX1 inh-2 inactive, AHR activator inactive, hgDAF12 conf 11 and LXRb DAF12 ctr inactive.
`Cc1nc2ccc(Br)cn2c1C(=O)N/N=C\c1ccccc1Cl` gave hgDAF12 agonist inactive, DAX1 inh-1 inactive, ssDAF12 agonist inactive, hcDAF12 agonist inactive, DAX1 inh-2 inactive and AHR activator inactive.
COc1cccc(C(=O)O/N=C(\N)c2ccncc2)c1 was read as hgDAF12 agonist 17, DAX1 inh-1 inactive, ssDAF12 agonist inactive, hcDAF12 agonist inactive, DAX1 inh-2 inactive, AHR activator inactive, hgDAF12 conf 16 and LXRb DAF12 ctr inactive.
`O=C(OCc1ccccc1)N1CCC2CC1c1ccc(N3CCNCC3)cc12` (stereo not drawn) gave hgDAF12 agonist 14, DAX1 inh-1 inactive, ssDAF12 agonist inactive, hcDAF12 agonist inactive, DAX1 inh-2 inactive, hgDAF12 conf inactive and LXRb DAF12 ctr inactive.
Nc1ccc2nc(SCc3cccc(F)c3)sc2c1 was read as hgDAF12 agonist 16, DAX1 inh-1 inactive, ssDAF12 agonist inactive, hcDAF12 agonist inactive, DAX1 inh-2 inactive, AHR activator inactive, hgDAF12 conf 12 and LXRb DAF12 ctr inactive.
For COc1ccc(/C=C/C(=O)c2ccccc2)c(OC)c1 the results were hgDAF12 agonist 14, DAX1 inh-1 inactive, ssDAF12 agonist inactive, hcDAF12 agonist inactive, DAX1 inh-2 inactive, AHR activator inactive, hgDAF12 conf 14 and LXRb DAF12 ctr inactive.
